Inconclusive results are not listed. The source holds several records for some structures; these can differ, active in one and inactive in another. Active and inactive are the calls of the source. How the source made its calls: active means hit-call score of the fitted dose curve at least 0.9, where 1 is the maximum; inconclusive means response in the unintended direction; inactive means score below 0.9.

For orientation: AC50 means the concentration at which the activity in the assay is half-maximal.

Sequence of zebrafish Thyroid Hormone Receptor beta (TRb), thrb (gene 30607) (Q9PVE4 whole entry, looked up): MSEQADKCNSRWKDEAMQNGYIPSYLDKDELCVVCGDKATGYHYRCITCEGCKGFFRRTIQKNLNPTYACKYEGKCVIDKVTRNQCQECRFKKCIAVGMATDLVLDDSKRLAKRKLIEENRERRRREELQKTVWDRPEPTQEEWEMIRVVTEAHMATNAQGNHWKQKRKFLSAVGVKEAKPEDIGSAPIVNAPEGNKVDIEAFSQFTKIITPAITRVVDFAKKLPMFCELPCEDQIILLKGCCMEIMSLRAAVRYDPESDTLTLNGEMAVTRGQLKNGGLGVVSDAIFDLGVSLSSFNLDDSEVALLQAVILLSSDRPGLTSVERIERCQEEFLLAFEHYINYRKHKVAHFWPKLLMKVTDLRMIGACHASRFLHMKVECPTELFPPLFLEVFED

For this assay, the target named is zebrafish Thyroid Hormone Receptor beta (TRb), thrb (gene 30607) (UniProt Q9PVE4). Description: ATG_zfTRb_XSP2: Attagene TRANS-FACTORIAL Multi-Species (XSP1) HepG2 Assay for zebrafish Thyroid Hormone Receptor beta (TRb) (AID 2283836).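 On AC50: potency for induction of reporter signal above DMSO so agonist direction.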 The method, then:
ATG_XSP2_multi-species_TRANS is a cell-based, multiplexed assay created by modifying the existing Attagene TRANS-FACTORIAL system to include a panel of nuclear receptors from some or all the following species: human (Homo sapiens), mouse (Mus musculus), frog (Xenopus laevis), zebrafish (Danio rerio), chicken (Gallus gallus), and turtle (Chrysemys picta). The ECOTOX-FACTORIAL format uses HepG2, a human liver cell line, with measurements taken at 24 hours after chemical dosing in a 24-well plate. Xsp2 included 3 nM 6-alpha-fluorotestosterone and 1.5 nM norgestrel to stimulate the androgen receptor.ATG_zfTRb_XSP2 is one of 29 assay components measured or calculated from the ATG_XSP2_multi-species_TRANS assay. It is designed to make measurements of mRNA induction, a form of inducible reporter, as detected with fluorescence intensity signals by Reverse transcription polymerase chain reaction (RT-PCR) and Capillary electrophoresis technology.The assay endpoint ATG_zfTRb_XSP2 was analyzed in the positive analysis fitting direction relative to DMSO as the negative control and baseline of activity. Using a type of inducible reporter, measures of mRNA for gain-of-signal activity can be used to understand the reporter gene at the transcription factor-level as they relate to the gene TR. Furthermore, this assay endpoint can be referred to as a primary readout, because this assay has produced multiple assay endpoints where this one serves a reporter gene function. To generalize the intended target to other relatable targets, this assay endpoint is annotated to the nuclear receptor intended target family, where the subfamily is non-steroidal.
Human liver HepG2 cells are transiently transfected with multiple reporter transcription units (MRTUs) in 6-well plates using FuGene 6 reagent (Roche; 3 ml FuGene/1 mg DNA). The MRTU constructs are regulated by a cis-regulating element (promoter). […] A major difference between the CIS and TRANS system is that in CIS activities of endogenous TFs are measured, whereas the TRANS assay evaluates changes in activities of exogenous, chimeric NR-Gal4 proteins. […] At the end of 24 hour incubation, total RNA was isolated using TriZol reagent (Invitrogen). The isolated RNA is then reverse-transcribed using oligo(dT) primer and Mo-MLV reverse transcriptase (Invitrogen) with DNAse I (Ambion) treatment for 30 min. The one-tenth of the produced cDNA was amplified by PCR using Taq DNA polymerase (Invitrogen) and two reporter sequence-specific primers. The PCR products were fluorescently labeled by primer extension with 6-arboxyfluorescein (6-FAM) 5'-labeled reporter sequence-specific primer (2 min at 95 C, 20 s at 68 C and 10 min at 72 C) and these products were digested with 5U of HpaI (New England Biolabs) for 2h at 37 C. The fragments were purified using Qiaquick PCR columns (Qiagen), analyzed on an ABI 3130xL genetic analyzer (Applied Biosystems) with peak positions identified by using a set of X-rhodamine (ROX)-labeled MapMarker1000 molecular weight standards (BioVentures). The raw capillary electrophoresis data was processed using Attagraph software (Attagene).
`Oc1c(I)cc(I)cc1I`: the result was inactive and the AC50 is 26.3 µM (active). As for `C[C@]12CCC(=O)C[C@@H]1CC[C@@H]1[C@@H]2CC[C@]2(C)[C@@H](O)CC[C@@H]12`, the call was inactive. For the molecule `O=S(=O)(c1ccc(Cl)cc1)c1ccc(Cl)cc1`, the result was inactive. Same read-out and setting: the result for `COP(=O)(OC)O/C(=C\Cl)c1cc(Cl)c(Cl)cc1Cl` reads “inactive”; that for `Clc1ccc(C2(Cn3cncn3)CC(Br)CO2)c(Cl)c1` (stereo not given), “inactive”; that for `CC1(C)CCC(Cc2ccc(Cl)cc2)C1(O)Cn1cncn1` (stereo not given), “inactive”. For the molecule `CC12CC1(C)C(=O)N(c1cc(Cl)cc(Cl)c1)C2=O` (stereo not given), the outcome was inactive. Still for that read-out and setting: the value for `O=C1C2(Cl)C3(Cl)C4(Cl)C(Cl)(Cl)C5(Cl)C3(Cl)C1(Cl)C5(Cl)C24Cl` (stereo not given) was “inactive”. The same measure, in the same setting: the value for `C[C@]12CC[C@H](O)CC1=CC[C@@H]1[C@@H]2CC[C@]2(C)C(=O)CC[C@@H]12` was “inactive”. In the case of `CC(C)C1CCC(Cc2ccc(Cl)cc2)C1(O)Cn1cncn1` (stereo not given), the call was inactive.

Regarding `Oc1ccc(-c2ccccc2)cc1`, the call was inactive.

`CC(C)(C)CC(C)(C)c1ccc(O)cc1`: the molecule was classed as inactive. On the same count and under the same terms, the result for `CC(=O)C=C(C)C` reads “inactive”; that for `CC(C)(C)c1cc(O)ccc1O`, “inactive”.

The values are drawn from PubChem BioAssay (EPA / NIEHS).
